Experimental data taken from PubChem BioAssay.
Activity calls are given as the source filed them.

How the values were obtained:
Albumin (Bos taurus) = Albumin (Bos taurus) (UniProt P02769); assay: bovine serum albumin binders on microarray, profiling panel, artefact control for SMM control protein annotation, biochemical, small-molecule microarray, Alexa647 label, 635/667 nm fluorescence (AID 1118); settings: BSA-A647 binding, fluorescence 635 nm, higher = more signal;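 also: score merges 667 nm emission intensity and signal-to-noise per printed compound spot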
Sequence of Albumin (Bos taurus) (P02769 whole entry, looked up): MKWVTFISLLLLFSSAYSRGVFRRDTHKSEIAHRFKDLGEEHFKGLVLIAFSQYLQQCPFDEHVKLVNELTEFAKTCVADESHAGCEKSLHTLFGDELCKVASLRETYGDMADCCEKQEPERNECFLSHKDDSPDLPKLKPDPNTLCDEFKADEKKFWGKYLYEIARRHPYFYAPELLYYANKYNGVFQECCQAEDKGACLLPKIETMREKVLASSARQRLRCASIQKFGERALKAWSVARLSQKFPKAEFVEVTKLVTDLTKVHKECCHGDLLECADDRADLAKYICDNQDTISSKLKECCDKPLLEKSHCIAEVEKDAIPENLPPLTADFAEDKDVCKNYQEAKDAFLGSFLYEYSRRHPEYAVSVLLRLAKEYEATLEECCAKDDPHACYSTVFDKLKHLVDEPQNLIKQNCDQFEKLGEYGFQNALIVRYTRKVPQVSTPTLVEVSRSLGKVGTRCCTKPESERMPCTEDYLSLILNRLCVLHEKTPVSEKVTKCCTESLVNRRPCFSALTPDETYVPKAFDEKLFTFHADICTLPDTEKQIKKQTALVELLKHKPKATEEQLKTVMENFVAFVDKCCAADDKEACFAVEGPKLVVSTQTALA

[1] = small-molecule microarray binders of probe aXIP, primary screen, biochemical, NeuroSMM set, 635/667 nm fluorescence (AID 1119); settings: higher = more signal, called active from +8 up or from −8 down;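 also: probe is the protein aXip251-270 applied at 1 µg/mL to compound-printed slides; binding of probe to printed compounds measured as 667 nm fluorescence plus signal to noise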
[2] = small-molecule binders of probe aNOTCH3, primary screen, biochemical, small-molecule microarray, 635/667 nm fluorescence (AID 1120); settings: higher = more signal;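 also: probe is a biotin-tagged antibody raised against NOTCH3 rather than NOTCH3 protein; score merges spot fluorescence near 667 nm with spot signal to noise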
[3] = small-molecule binders of probe aNOTCH2, primary screen, biochemical, small-molecule microarray, 635/667 nm fluorescence (AID 1121); settings: higher = more signal;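 also: score merges feature fluorescence read at 667 nm with its signal to noise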
[4] = target: Carbonic anhydrase 2 (Homo sapiens) (UniProt P00918); assay: CAII small-molecule binders, profiling panel, biochemical, small-molecule microarray, Alexa647-labelled CAII (AID 1122); settings: CAII-A647 binding fluorescence, higher = more signal
[5] = COS7 lysate on small-molecule microarray, probe aHis, 635 nm (AID 1123); settings: COS7 cell lysate, fluorescence, higher = more signal;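 also: z-score combines 667nm fluorescence intensity with signal-to-noise per printed compound spot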
[6] = compound binding in COS7 lysate, probe aLAP1, primary screen, cell lysate, small-molecule microarray (AID 1124); settings: probe aLAP1, fluorescence, higher = more signal;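 also: lysate comes from COS7 cells expressing LAP1 and is applied at 0.3 µg/mL; score merges spot fluorescence near 667 nm with signal-to-noise over triplicate slides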
Sam68 (KHDRBS1) = assay: Sam68 small-molecule binders, primary screen, biochemical, small-molecule microarray, 635 nm fluorescence (AID 1125); settings: small-molecule microarray binding, higher = more signal;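 also: score merges 667 nm channel intensity with signal to noise over triplicate slides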
[7] = tested on: Chordin-like protein 2 (CHRDL2); assay: CHRDL2 small-molecule binders, primary screen, biochemical, small-molecule microarray, 635 nm fluorescence (AID 1126); settings: small-molecule microarray binding, fluorescence 635 nm; higher = more signal;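 also: printed compound slides probed with Chrdl2 protein at 4 µg/mL for 1 h at 4 C; score merges 667 nm emission intensity with signal to noise over three replicate slides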
[8] = target: Concanavalin-A (Canavalia ensiformis) (UniProt P02866); assay: ConA small-molecule binders, primary screen, artefact control for SMM control protein annotation, biochemical, small-molecule microarray, Alexa647 label, 635 nm (AID 1127); settings: ConA-A647 binding fluorescence, higher = more signal;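 also: z combines 667 nm emission intensity with signal-to-noise across three replicate slides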
Sequence of Concanavalin-A (Canavalia ensiformis) (P02866 whole entry, looked up): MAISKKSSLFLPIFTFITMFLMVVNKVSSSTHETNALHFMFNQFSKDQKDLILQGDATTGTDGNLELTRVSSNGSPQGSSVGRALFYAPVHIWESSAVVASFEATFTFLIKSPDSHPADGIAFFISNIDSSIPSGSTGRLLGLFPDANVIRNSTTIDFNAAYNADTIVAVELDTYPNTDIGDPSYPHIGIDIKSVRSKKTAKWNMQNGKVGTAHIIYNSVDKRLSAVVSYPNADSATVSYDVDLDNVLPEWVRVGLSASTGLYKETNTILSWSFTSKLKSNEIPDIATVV

[9] = anti-His antibody binders, primary screen, artefact control for SMM control protein annotation, biochemical, small-molecule microarray, 635 nm fluorescence (AID 1128); settings: anti-His Alexa647 antibody binding, higher = more signal;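 also: score merges feature fluorescence with signal-to-noise for each printed compound spot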
[10] = tested on: Human papillomavirus type 1a E7 protein (residues 1-88); assay: HPV1a E7 small-molecule binders, primary screen, biochemical, small-molecule microarray, residues 1-88, 635 nm (AID 1129); settings: small-molecule microarray binding, fluorescence 635 nm; higher = more signal
[11] = target: Focal adhesion kinase 1 (Homo sapiens) (UniProt Q05397); assay: small-molecule microarray binders of FAK, primary screen, biochemical, 635/667 nm fluorescence, BSA, DTT (AID 1130); settings: PTK2 binding, 635 nm fluorescence, higher = more signal;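 also: composite of spot emission at 667 nm and signal to noise over triplicate slides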
Sequence of Focal adhesion kinase 1 (Homo sapiens) (Q05397 whole entry, looked up): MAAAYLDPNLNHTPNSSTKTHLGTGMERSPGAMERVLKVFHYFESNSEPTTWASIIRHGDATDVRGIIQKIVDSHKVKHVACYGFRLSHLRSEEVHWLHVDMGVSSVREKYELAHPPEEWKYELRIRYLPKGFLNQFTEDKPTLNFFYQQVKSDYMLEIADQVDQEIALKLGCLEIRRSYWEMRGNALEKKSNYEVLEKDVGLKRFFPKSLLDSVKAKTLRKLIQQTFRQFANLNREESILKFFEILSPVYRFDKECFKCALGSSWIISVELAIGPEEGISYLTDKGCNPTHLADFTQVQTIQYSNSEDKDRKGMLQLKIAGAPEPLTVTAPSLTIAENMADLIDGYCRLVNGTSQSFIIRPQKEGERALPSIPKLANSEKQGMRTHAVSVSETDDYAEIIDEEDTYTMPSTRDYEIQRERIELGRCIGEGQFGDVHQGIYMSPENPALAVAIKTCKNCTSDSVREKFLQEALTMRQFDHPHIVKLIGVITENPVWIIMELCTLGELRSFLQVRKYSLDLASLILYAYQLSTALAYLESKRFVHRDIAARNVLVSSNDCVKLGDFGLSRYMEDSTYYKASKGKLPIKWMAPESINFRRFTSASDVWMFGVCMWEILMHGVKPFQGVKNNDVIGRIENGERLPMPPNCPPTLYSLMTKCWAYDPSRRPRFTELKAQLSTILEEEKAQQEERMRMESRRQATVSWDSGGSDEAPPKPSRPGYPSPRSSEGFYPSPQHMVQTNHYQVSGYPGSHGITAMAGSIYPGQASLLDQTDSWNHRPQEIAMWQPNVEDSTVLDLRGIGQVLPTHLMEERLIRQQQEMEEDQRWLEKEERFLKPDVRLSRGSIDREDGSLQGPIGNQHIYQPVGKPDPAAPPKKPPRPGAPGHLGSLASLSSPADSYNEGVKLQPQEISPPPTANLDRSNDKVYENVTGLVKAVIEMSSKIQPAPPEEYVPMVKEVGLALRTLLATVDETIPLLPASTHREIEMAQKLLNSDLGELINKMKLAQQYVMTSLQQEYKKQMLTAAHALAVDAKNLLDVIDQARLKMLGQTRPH

[12] = tested on: Fibrinogen (Alexa647-labelled); assay: fibrinogen binders on compound microarrays, profiling panel, artefact control for SMM control-protein annotation, biochemical, small-molecule microarray, 635/667 nm fluorescence (AID 1131); settings: fibrinogen-A647 binding fluorescence, higher = more signal;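 also: z-score merges 667 nm fluorescence with per-spot signal-to-noise over triplicate slides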
[13] = target: Follistatin (Homo sapiens) (UniProt P19883); assay: follistatin binders on small-molecule microarrays, primary screen, biochemical, small-molecule microarray, 635/667 nm fluorescence (AID 1132); settings: FST binding, 635 nm fluorescence, higher = more signal
Sequence of Follistatin (Homo sapiens) (P19883 whole entry, looked up): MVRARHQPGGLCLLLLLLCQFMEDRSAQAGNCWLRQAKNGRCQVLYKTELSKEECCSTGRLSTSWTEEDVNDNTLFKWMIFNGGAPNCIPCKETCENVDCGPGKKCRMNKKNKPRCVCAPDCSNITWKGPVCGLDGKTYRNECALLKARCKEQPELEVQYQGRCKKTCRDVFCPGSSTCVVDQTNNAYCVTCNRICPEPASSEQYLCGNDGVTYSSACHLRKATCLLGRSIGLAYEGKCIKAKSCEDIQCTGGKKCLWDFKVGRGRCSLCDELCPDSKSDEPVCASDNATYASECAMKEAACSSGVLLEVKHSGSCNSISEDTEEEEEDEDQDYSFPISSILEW

[14] = target: Fibroblast growth factor 2 (Homo sapiens) (UniProt P09038); assay: FGF2 binders on small-molecule microarrays, primary screen, biochemical, small-molecule microarray, 635/667 nm fluorescence (AID 1133); settings: small-molecule microarray binding, FGF2, fluorescence 635/667; higher = more signal
Sequence of Fibroblast growth factor 2 (Homo sapiens) (P09038 whole entry, looked up): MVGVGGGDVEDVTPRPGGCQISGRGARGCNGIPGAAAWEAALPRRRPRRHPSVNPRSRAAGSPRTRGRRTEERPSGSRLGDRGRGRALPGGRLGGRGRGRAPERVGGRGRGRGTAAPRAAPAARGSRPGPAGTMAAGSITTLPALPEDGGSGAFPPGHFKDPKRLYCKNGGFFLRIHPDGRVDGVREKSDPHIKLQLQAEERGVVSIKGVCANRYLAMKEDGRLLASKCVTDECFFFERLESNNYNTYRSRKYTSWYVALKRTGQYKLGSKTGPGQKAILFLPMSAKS

[15] = mitochondrial membrane potential change in A549 cells, profiling panel, cell-based, JC-1 fluorescence, basal, 24 h, 100 nL (AID 1138); settings: higher = more signal;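 also: A549 lung adenocarcinoma cells under basal conditions with no added stimulus; test concentration not given here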
Lefty1 = Lefty1 binders on small-molecule microarrays, primary screen, biochemical, small-molecule microarray, 635/667 nm fluorescence (AID 1139); settings: small-molecule microarray binding, fluorescence 635/667; higher = more signal
[16] = tested on: wheat germ agglutinin (Triticum aestivum), Alexa647-labelled; assay: wheat germ agglutinin binders on compound microarrays, profiling panel, artefact control for SMM control-protein annotation, biochemical, small-molecule microarray, 635/667 nm fluorescence (AID 1140); settings: WGA-A647 binding, 635 nm fluorescence, higher = more signal;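 also: score merges 667 nm feature emission with signal to noise over triplicate slides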
[17] = target: Luciferin 4-monooxygenase (Photinus pyralis) (UniProt P08659); assay: firefly luciferase enzyme inhibitors, primary screen, biochemical, luminescence, purified enzyme, 2006 set (AID 1141); settings: SteadyGlo luminescence, 30 min, higher = more signal, called active from +8 up or from −8 down;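 also: cell-free assay with purified firefly luciferase at 100 ng per well in PBS; test concentration not given here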
Sequence of Luciferin 4-monooxygenase (Photinus pyralis) (P08659 whole entry, looked up): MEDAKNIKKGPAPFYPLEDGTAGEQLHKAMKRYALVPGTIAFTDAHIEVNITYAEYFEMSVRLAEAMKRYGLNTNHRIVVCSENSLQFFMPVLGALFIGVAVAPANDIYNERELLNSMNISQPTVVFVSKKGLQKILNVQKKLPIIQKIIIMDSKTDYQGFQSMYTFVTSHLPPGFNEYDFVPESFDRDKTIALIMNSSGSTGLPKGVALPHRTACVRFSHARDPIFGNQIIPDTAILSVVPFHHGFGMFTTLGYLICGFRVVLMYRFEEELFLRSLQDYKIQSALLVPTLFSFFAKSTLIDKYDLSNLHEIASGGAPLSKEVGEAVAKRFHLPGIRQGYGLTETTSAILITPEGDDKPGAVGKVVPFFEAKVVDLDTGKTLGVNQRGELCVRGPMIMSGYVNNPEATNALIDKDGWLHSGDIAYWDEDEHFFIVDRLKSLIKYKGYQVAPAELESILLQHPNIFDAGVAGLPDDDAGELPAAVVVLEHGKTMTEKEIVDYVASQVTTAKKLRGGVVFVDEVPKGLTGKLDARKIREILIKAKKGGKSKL

| SMILES | composite z-score (Albumin (Bos taurus)) | composite Z-score [1] | composite z-score [2] | composite z-score [3] | composite z-score [4] | composite z-score [5] | composite z-score [6] | composite z-score (Sam68 (KHDRBS1)) | composite z-score [7] | composite z-score [8] | composite z-score [9] | composite z-score [10] | composite z-score [11] | composite z-score [12] | composite z-score [13] | composite z-score [14] | z-score [15] | composite z-score (Lefty1) | composite z-score [16] | z-score [17] |
| --- | --- | --- | --- | --- | --- | --- | --- | --- | --- | --- | --- | --- | --- | --- | --- | --- | --- | --- | --- | --- |
| CC(C)[C@H](NC(=O)OC(C)(C)C)[C@@H](O)CC(=O)C(C)(C)C | -0.269 | -0.382 (inactive) | -0.178 | -0.152 | -0.163 | 0.163 | -0.0769 | -0.0938 | 0.591 | 0.188 | -0.007 | -0.195 | -0.402 | 0.0622 | 0.359 | 0.516 | 0.109 | 0.627 | -0.0466 | 0.0879 (inactive) |
| CC(CCN1CCc2nc(-c3ccccc3)c(-c3ccccc3)cc2C1)=NO[C@@H](C)c1cc(-c2c(C)cc(C)cc2C)no1 | 0.554 | 0.0956 (inactive) | -0.0918 | -0.164 | 0.0148 | 0.157 | -0.0375 | -0.0575 | -0.583 | 0.613 | 0.962 | -0.444 | -0.228 | 0.496 | -0.289 | -0.44 | 0.281 | -0.0591 | 0.493 | 0.618 (inactive) |
| O=C1C[C@@H](O)[C@@H](O)[C@@H]2[C@@H]3C(=O)N(Cc4ccccc4)C(=O)[C@@H]3CC[C@H]12 | -0.0028 | -0.082 (inactive) | 0.111 | -0.107 | 0.213 | -0.0842 | 0.23 | 0.184 | 0.415 | 0.941 | 0.0747 | 0.467 | 0.141 | 0.872 | 0.967 | 0.347 | -0.579 | 0.329 | 0.565 | 0.675 (inactive) |
| CCOC(=O)CCN1C(=O)[C@H]2[C@H]3[C@H](O)[C@H](O)CC(=NNC(=O)OCc4ccc(OC)cc4)[C@H]3CC[C@H]2C1=O | 0.33 | 0.0321 (inactive) | -0.0328 | -0.061 | -0.0767 | 0.205 | -0.0428 | 0.576 | 0.382 | -0.0813 | -0.0305 | 0.568 | 0.0684 | 0.446 | -0.0495 | 0.0077 | -0.734 | 0.161 | 0.282 | 0.624 (inactive) |
| COC(=O)[C@H](Cc1ccccc1)NC(=O)[C@@H](C)CO | 0.317 | 0.047 (inactive) | 0.226 | -0.181 | 0.465 | 0.207 | 0.143 | 0.48 | 0.501 | -1.01 | 0.0868 | -0.196 | -0.233 | 0.115 | 1.28 | 0.592 | -1.2 | 1.5 | 0.821 | 0.716 (inactive) |
| C[C@@H](c1ccccc1)N1C(=O)[C@H]2[C@H]3[C@H](O)[C@H](O)CC(=NNC(=O)OCc4ccccc4)[C@@H]3CC[C@H]2C1=O | 0.517 | 0.581 (inactive) | -0.0647 | -0.148 | -0.191 | -0.231 | -0.723 | 0.723 | 1.45 | -0.569 | -0.23 | -1.01 | 0.37 | -0.864 | 1.43 | 1.66 | -0.383 | 1.39 | -0.212 | 0.574 (inactive) |
